Hits are enriched below; roughly 4.5% of the tested compounds scored in any of these assays.
Rtt109 HAT inh: inhibitors of C. albicans Rtt109/Vps75 HAT, primary screen, biochemical, ThioGlo CoA-SH fluorescence, plate reader. Histone acetyltransferase RTT109 (Candida albicans (strain SC5314 / ATCC MYA-2876)), …. purified Rtt109/Vps75, 4 h. inhibition, % at 34.9 µM. 0.16% of 330,000 active. AID 540336, 2011;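 active = inhibition of at least 50% in every replicate; inconclusive = best replicate reaches 50% inhibition but some replicates fall short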
Target sequence (Q5AAJ8 whole entry, looked up): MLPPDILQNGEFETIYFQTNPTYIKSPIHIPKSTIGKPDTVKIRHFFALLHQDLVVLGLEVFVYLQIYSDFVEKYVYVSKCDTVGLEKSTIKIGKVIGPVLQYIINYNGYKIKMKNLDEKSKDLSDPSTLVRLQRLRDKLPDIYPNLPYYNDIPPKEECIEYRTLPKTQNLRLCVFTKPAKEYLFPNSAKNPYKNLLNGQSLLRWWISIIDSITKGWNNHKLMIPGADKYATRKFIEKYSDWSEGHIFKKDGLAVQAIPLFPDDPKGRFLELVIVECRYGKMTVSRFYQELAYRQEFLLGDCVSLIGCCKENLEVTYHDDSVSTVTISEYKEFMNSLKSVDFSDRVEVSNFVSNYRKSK
Rce1 inhib: yeast Rce1p protease inhibitors, primary screen, biochemical, fluorescence, cell-free homogeneous; yeast membranes, quenched prenylated peptide cleavage fluorescence; calls only; 0.27% of 290,000 active; AID 2563, 2010; CAAX prenyl protease 2 (Saccharomyces cerevisiae (strain ATCC 204508 / S288c)), Q03530;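 active = fall in fluorescence gain of 50% or more versus controls, with final raw signal at or below 3038400; inconclusive = same 50% fall but final raw signal above 3038400; inactive = fall in fluorescence gain under 50%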
Target sequence (Q03530 whole entry, looked up): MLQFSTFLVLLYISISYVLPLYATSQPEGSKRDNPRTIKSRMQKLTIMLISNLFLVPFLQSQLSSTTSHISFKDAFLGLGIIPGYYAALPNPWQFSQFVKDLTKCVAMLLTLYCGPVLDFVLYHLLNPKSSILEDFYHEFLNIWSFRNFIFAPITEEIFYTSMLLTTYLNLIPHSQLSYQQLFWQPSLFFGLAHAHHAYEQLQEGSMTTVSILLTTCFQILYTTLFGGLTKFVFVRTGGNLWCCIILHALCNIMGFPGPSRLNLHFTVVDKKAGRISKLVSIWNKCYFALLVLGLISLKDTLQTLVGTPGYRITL
ALR H2O2 inh: inhibitors of human ALR sulfhydryl oxidase, primary screen, biochemical, H2O2 detection, HRP-luminol luminescence, single point | purified ALR, DTT oxidation | 3.8% of 290,000 active | inhibition, % (concentration not given with the values) | AID 485317, 2010;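 active = mean replicate inhibition above about 79%, with every replicate also reaching it, limit read from the data; inconclusive = only one of the two criteria met; inactive = mean below limit and not every replicate reaching it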
GRK2 inh: compounds blocking aptamer binding on GRK2 – biochemical, human GRK2, bead flow cytometry, HTS, primary screen. Beta-adrenergic receptor kinase 1 (Homo sapiens), P25098. FAM-aptamer displacement from GRK2. inhibition of aptamer binding, % at 10 µM. 0.59% of 330,000 active;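 active = inhibition of aptamer binding above 40%, roughly 3 SD of noise, on plates passing a quality check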;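 note: median bead fluorescence of bound FAM aptamer so fluorescent compounds give negative values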
HDAC3 inhib: HDAC3 deacetylase inhibitors, primary screen, biochemical, fluorescence, cell-free homogeneous; Histone deacetylase 3 (Homo sapiens), O15379; recombinant HDAC3, fluorogenic peptide/trypsin coupled; inhibition, % at 8.3 µM; 0.15% of 320,000 active; AID 2718, 2010; in the data active = inhibition above about 26%, passing the limit was not always enough; inconclusive = no clear call, values can overlap the other calls
Efflux pump inh: inhibitors of Candida efflux pumps in yeast, primary screen, S. cerevisiae, Nile Red, multiplex. S. cerevisiae Candida pump triplex. 0.44% of 330,000 active. inhibition, % at 10 µM. AID 485275, 2010;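 active = plate passing quality check with inhibition over a set limit, or well fluorescence over plate mean plus 4 SD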;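 note: Nile Red retained in pooled yeast measured as flow cytometry median fluorescence; higher means more Nile Red kept so more efflux inhibition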
Large screens that a line does not name were inactive.

C1=C(c2ccccc2)CCN(c2nc3ccccc3n3cnnc23)C1	ALR H2O2 inh 95.0
CC12CC3(C)CC(C)(C1)CC(C(=O)NC(=S)N1CCCC1)(C2)C3	none (no result: Rce1 inhib)
CC(C)C[C@H](N)c1nnc(S(=O)(=O)Cc2ccc(F)cc2)o1	ALR H2O2 inh 98
NS(=O)(=O)c1ccc(CNC(=O)c2ccc3ccccc3n2)cc1	none
CCn1cnc2cc(NCc3ccncc3)ccc21	ALR H2O2 inh 81.7
CCOC(=O)N1CCC(N2C(=O)c3cc(C(=O)NC4CCCCC4)ccc3C2O)CC1 (stereo not drawn)	ALR H2O2 inh 94.0
COC(=O)Cc1nnc(SCC(=O)Nc2ccccc2)c2ccccc12	ALR H2O2 inh 97.7
CSc1ccc(C(=O)NC2CCSc3ccccc32)cc1 (stereo not drawn)	none (no result: Rce1 inhib)
Cc1nc(SCc2cccnc2)[nH]c(=O)c1C	ALR H2O2 inh 99
CC1C(=O)N2CCCc3cc(S(=O)(=O)Nc4ccccc4C(N)=O)cc1c32 (stereo not drawn)	none
O=C(Nc1ccnn1C1CCN(Cc2cccc(F)c2F)CC1)C1CCCC1	none
Cc1c(NC(=O)c2cc(-n3cnnc3)ccc2Cl)cccc1-c1nc2ccccc2s1	ALR H2O2 inh 88
COc1ccc(OC)c(/C=C/c2ccnc3ccccc23)c1	none (no result: Rce1 inhib, ALR H2O2 inh, GRK2 inh, HDAC3 inhib, Efflux pump inh)
CCOC(=O)c1[nH]c2ccc(OC)cc2c1N=CN(C)C	ALR H2O2 inh 98
NS(=O)(=O)c1ccc(NC(=O)COC(=O)C2CCCCC2)cc1	none (no result: Rtt109 HAT inh)
O=C(NC(=S)NCc1ccccc1)c1ccccc1	none (no result: Rtt109 HAT inh)
COc1ccc(-c2n[nH]c(=S)n2C2CCCCC2)cc1	ALR H2O2 inh 89
CCOC(=O)Cc1csc(NC(=O)c2c(O)c3c(n(CC(C)C)c2=O)CCCC3)n1	none (no result: ALR H2O2 inh)
O=C(CN1CCN(C(=O)c2ccc(-c3nc4ccccc4s3)o2)CC1)Nc1ccc(F)cc1	none (no result: Rce1 inhib)
C=C(c1ccc(O)cc1)c1ccc(O)cc1	ALR H2O2 inh 98.4
COC(=O)c1ccc(-c2sc3nc(N4CCOCC4)c4c(c3c2N)CCCC4)o1	none (no result: Rtt109 HAT inh)
CC1(CCC(=O)N2CCCC(Nc3ccc(F)cc3)C2)CC1 (stereo not drawn)	ALR H2O2 inh 98
Cc1ccc(NC(=O)CSc2nc(O)cc(=O)n2C)cc1	ALR H2O2 inh 99
CCOC(=O)N1CCN(C(=O)CCCn2c(=S)[nH]c3ccccc3c2=O)CC1	none
Cc1oc(-c2ccccc2F)nc1CS(=O)(=O)CC(=O)NCCN(C)C1CCCCC1	none
CCC(C)NC(=O)C1CCN(S(=O)(=O)c2ccc(-n3cnnn3)cc2)CC1 (stereo not drawn)	none
C(=C\c1ccco1)/c1nc2ccccc2[nH]1	ALR H2O2 inh 98
COc1ccc(NC(=O)CSc2nc3ccccc3c(=O)n2CCNC(C)=O)c(OC)c1	none
CC(C(=O)Nc1sccc1C(N)=O)N1C(=O)C2CC=CCC2C1=O (stereo not drawn)	ALR H2O2 inh 97
CC(C)c1ccc(O)c(NC(=O)c2cccnc2)c1	ALR H2O2 inh 89
CC(C)c1ccc(N(CC(=O)NC2CCCCC2)C(=O)CCC(=O)Nc2ccccn2)cc1	none
COc1cccc(CNc2nc3ccccc3n2C(C)C)c1O	none (no result: ALR H2O2 inh, GRK2 inh, HDAC3 inhib, Efflux pump inh)
CC(NC(=O)Cc1ccsc1)c1ccc(Cl)cc1Cl (stereo not drawn)	none (no result: ALR H2O2 inh)
N#Cc1ccc(OCC(=O)OCC(=O)Nc2sccc2C(N)=O)cc1	none (no result: Rce1 inhib)
NC(=S)N=Nc1c(O)n(Cc2ccc(Br)cc2)c2ccccc12	none
COC(=O)/C=C/C(=O)N1CCN(c2ccccc2)CC1	ALR H2O2 inh 96.8
CC(=O)Nc1ccc(SC(C)C(=O)NC(N)=O)cc1 (stereo not drawn)	ALR H2O2 inh 99 (no result: Rtt109 HAT inh)
COC(=O)CSc1nc(N2CCOCC2)c2c(c1C#N)CC(C)(C)N(C)C2	ALR H2O2 inh 95
O=C(COc1cccc(Cl)c1)Nc1ccc(N2CCOCC2)cc1	none
CCCCc1ccc(NC(=O)CSc2nc(=O)n(CCN(CC)CC)c3c2CCCC3)cc1	ALR H2O2 inh 98.1
COc1ccccc1/C=N/NC(=O)c1ccc(=O)n(C)c1	none
Cc1ccc(N2CCN(c3ccc(NC(=O)CCC(=O)O)cc3)CC2)cc1	HDAC3 inhib inconclusive
O=C(O)c1ccc(Sc2nnc(-c3cccc(Br)c3)o2)c([N+](=O)[O-])c1	ALR H2O2 inh 98.6
CCCN(CC(=O)Nc1ccccc1OC)C(=O)c1ccc(COc2ccccc2)o1	none (no result: Rce1 inhib)
Cc1ccc(C(=O)Nc2nc(=O)n(C)s2)cc1	none
CCOC(=O)/C(C#N)=C1\SS/C(=C(/C#N)C(=O)OCC)S1	none (no result: Rtt109 HAT inh)
COc1ccc(NC(=O)CSc2c3c(nc4ccccc24)CCCC3)c(OC)c1	ALR H2O2 inh 100
CCc1cc(-c2n[nH]c(=S)n2N)n(C)n1	ALR H2O2 inh 95
CCOCCc1nnc(NC(=O)C(C)Oc2ccccc2)s1 (stereo not drawn)	none
c1cn2c(NC3CCCCC3)c(-c3ccc(SC4CCCCC4)cc3)nc2cn1	none (no result: ALR H2O2 inh)
O=C(O)c1cc(O)c2c(c1)[C@@H]([C@H]1c3cc(C(=O)O)cc(O)c3C(=O)c3c(O[C@@H]4O[C@H](CO)[C@@H](O)[C@H](O)[C@H]4O)cccc31)c1cccc(O[C@@H]3O[C@H](CO)[C@@H](O)[C@H](O)[C@H]3O)c1C2=O	GRK2 inh 100.0 (no result: Rtt109 HAT inh, Rce1 inhib)
Nc1nc(-c2ccc(Oc3ccccc3)cc2)c(CC(=O)O)s1	none
CC(=O)C1=C(c2ccccc2)NC(=O)NC1c1cccs1 (stereo not drawn)	none
CSc1ccc(/C=C/C(=O)N2CCCN(C)CC2)cc1	ALR H2O2 inh 99.0 (no result: Rce1 inhib)
O=C(Cn1cccc1C(=O)c1ccccc1)NCCc1ccc(Cl)cc1	none
O=C(Nc1sc2c(c1C(=O)c1ccc(Cl)cc1)CCCC2)c1cccnc1	Rce1 inhib active
O=C(O)c1ccc(N2C(=O)C3ON(c4ccccc4)C(c4ccccc4F)C3C2=O)cc1 (stereo not drawn)	none
COc1ccccc1NC(=O)NCC(=O)Nc1ccc(F)c(F)c1	none
COc1ccccc1NC(=O)CSc1nc2c(sc3ccccc32)c(=O)n1CCN(C)C	ALR H2O2 inh 99.1
CCCCN(C(=O)CSc1nnc2ccccn12)c1c(N)n(Cc2ccccc2)c(=O)[nH]c1=O	none
CCCCc1c(C)nc2c(OC)cccc2c1SCCC(=O)O	none
O=C(Nc1ccccc1N1CCOCC1)c1ccc(N2CCCC2=O)cc1	none (no result: Rce1 inhib)
Cc1ccc(C(=O)Nn2cnnc2)cc1Cl	ALR H2O2 inh 81
N#Cc1ccccc1Cn1c(=O)n(Cc2ccc(C(=O)NCc3ccco3)cc2)c(=O)c2sccc21	ALR H2O2 inh 94
CCOc1cc(/C=N/NC(=O)NN(C)c2ncc(C(F)(F)F)cc2Cl)ccc1O	ALR H2O2 inh 99
CCCCn1c(-c2csc3c2CCCC3)n[nH]c1=S	none (no result: Rtt109 HAT inh)

Screening results deposited in PubChem BioAssay by several laboratories.
